High-throughput results (PubChem)
Shown are actives, neighbours in structure and some others; about 0.92% of the full set was active somewhere.
MEP2-GFP yeast = yeast TOR pathway MEP2-GFP modulation | S. cerevisiae MEP2-GFP strain, flow cytometry GFP, 3 h; 100% = DMSO control level | GFP response vs DMSO, % at 10 µM | 330,000 tested, 0.51% active | AID 2016;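 active = GFP response versus DMSO above a set limit, roughly screen mean plus 3 SD, cut at about 180% in these data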;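 also: median GFP fluorescence of the barcode-gated MEP2-GFP cells per well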
LAP4-GFP MLPCN = modulators of TOR pathway LAP4-GFP in S. cerevisiae; 320,000 tested, 0.34% active; GFP response vs DMSO, % at 10 µM; S. cerevisiae LAP4-GFP multiplex, flow cytometry GFP, 3 h; median GFP as percent of DMSO wells;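 active = GFP response vs DMSO above a set limit, about the screen mean plus 3 SD, cut at about 150% in these data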
RPL19A-GFP yeast = modulators of TOR pathway RPL19A-GFP in S. cerevisiae; percent response vs DMSO, % at 10 µM; AID 2025; 330,000 tested, 0.3% active; S. cerevisiae RPL19A-GFP strain, flow cytometry, 3 h; active compounds read low;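 active = percent response vs DMSO below 50%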;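 also: median channel GFP fluorescence of the barcoded RPL19A-GFP strain; lower means less RPL19A-GFP as with rapamycin TOR inhibition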
CIT2-GFP yeast = yeast TOR pathway CIT2-GFP modulation; S. cerevisiae CIT2-GFP strain, flow cytometry, 3 h; 100 means same as DMSO wells; GFP response vs DMSO, % at 10 µM; 320,000 tested, 0.065% active; AID 2029;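 active = GFP response relative to DMSO above a set limit, near the screen mean plus 3 SD, cut at about 150% in these data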;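 also: ratio of well median GFP fluorescence to mean of DMSO wells on the plate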
AGP1 TOR yeast = modulators of TOR pathway AGP1-GFP in S. cerevisiae; S. cerevisiae AGP1-GFP multiplex flow cytometry, 3 h; GFP as percent of DMSO wells; GFP response vs DMSO, % at 10 µM; 320,000 tested, 0.02% active; AID 2066;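 active = GFP response relative to DMSO above a set limit, near screen average plus 3 SD, cut at about 150% in these data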;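 also: median GFP channel fluorescence of the gated AGP1 strain per well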
LAP4-GFP pick2 = reconfirmed LAP4-GFP TOR pathway modulator in yeast. shares compounds with LAP4-GFP MLPCN. S. cerevisiae LAP4-GFP strain, flow cytometry GFP, 3 h. GFP response vs DMSO, % at 10 µM. 590 tested, 20% active. AID 2621;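 active = GFP signal as percent of the solvent control above about 150%, meaning raised reporter expression, limit read from the data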
MEP2-GFP pick2 = reconfirmed MEP2-GFP TOR pathway modulator in yeast | GFP response vs DMSO, % at 10 µM | shares compounds with LAP4-GFP MLPCN | S. cerevisiae MEP2-GFP strain, flow cytometry GFP, 3 h | 590 tested, 10% active;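 active = GFP signal above 150% of the solvent control wells, that is a rise of more than half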;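 also: median channel GFP fluorescence of all gated yeast cells per well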
RPL19A-GFP pick2 = yeast RPL19A-GFP TOR reporter modulation, second cherry pick | shares compounds with LAP4-GFP MLPCN | S. cerevisiae RPL19A-GFP strain, flow cytometry GFP, 3 h; active compounds read low; 100% means same as DMSO wells | GFP response vs DMSO, % at 10 µM | 590 tested, 3% active | AID 2623;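 active = under 65% GFP response relative to DMSO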;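 also: median GFP channel fluorescence per well over the all cells gate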
CIT2-GFP pick2 = yeast CIT2-GFP TOR reporter modulation, second cherry pick; shares compounds with LAP4-GFP MLPCN; S. cerevisiae CIT2-GFP strain, flow cytometry GFP, 3 h; DMSO control wells read 100%; GFP response vs DMSO, % at 10 µM; 590 tested, 8% active; AID 2624;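 active = GFP response vs DMSO above about 150%, limit read from the data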;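 also: median green fluorescence per well over all gated yeast cells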
AGP1 GFP CP2 = yeast AGP1-GFP TOR reporter modulation, second cherry pick. shares compounds with LAP4-GFP MLPCN. S. cerevisiae AGP1-GFP strain, flow cytometry GFP, 3 h. percent response vs DMSO, % at 10 µM. 590 tested, under 10 active;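 active = over 150 percent of DMSO response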;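 also: median GFP channel fluorescence over all cells without mother daughter split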
Yeast autofluor = counter-screen for compound autofluorescence in yeast s288c cells; shares compounds with LAP4-GFP MLPCN; S. cerevisiae s288c, 520 nm autofluorescence, flow cytometry, 3 h; active compounds read high; zero means same as solvent-only cells; fluorescence change (kMESF span) at 33 µM; 610 tested, under 10 active; AID 2757;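 active = fluorescence span over the dose series, or activity score, above about 33, limit read from the data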
Yeast autofl DR = counter-screen for autofluorescence of TOR hits in yeast s288c; shares compounds with LAP4-GFP MLPCN; 110 tested, under 10 active; fluorescence change (span) at 33 µM; S. cerevisiae s288c parental, compound autofluorescence, flow cytometry, 3 h;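 active = fluorescence change span, or the activity score built from it, above 25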
TORC1 bypass gr = compounds blocking wildtype yeast growth but not TORC1 bypass cells; shares compounds with LAP4-GFP MLPCN; AID 504456; S. cerevisiae BY4741 spot growth rating, 48-72 h; active compounds read low; 120 tested, under 10 active; growth rating (0-3) at 30 µM;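 active = growth rating at most 1 for wild type yeast while the TORC1 bypass strain still grows fully, rated 3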
Numbers stand for hits; 0 = inactive; - = not tested or not shown; + = active, no number; [ ] = another dose, or the depositor's remark.

SMILES	MEP2-GFP yeast	LAP4-GFP MLPCN	RPL19A-GFP yeast	CIT2-GFP yeast	AGP1 TOR yeast	LAP4-GFP pick2	MEP2-GFP pick2	RPL19A-GFP pick2	CIT2-GFP pick2	AGP1 GFP CP2	Yeast autofluor	others
COc1ccc(C(=O)OCC(=O)NC2CCCC2)c(OC)c1	0	0	0	0	0	-	-	-	-	-	-
COc1cc(/C=C2\SC(=O)NC2=O)ccc1OCC(=O)N1CCOCC1	0	0	0	0	0	-	-	-	-	-	-
Nc1ccc(O)c2c1C(=O)c1ccccc1C2=O	0	0	0	0	0	-	-	-	-	-	-
O=S(=O)(Nc1ccccc1C(F)(F)F)c1ccc(-c2ccccn2)s1	0	0	0	0	0	-	-	-	-	-	-
Cc1cc(NC(=O)CSc2nnc(Nc3ccccc3)s2)no1	0	0	0	0	0	-	-	-	-	-	-
O=C(Cc1ccc(Cl)cc1)NCCc1ccc(F)cc1	0	0	0	0	0	-	-	-	-	-	-
CCOC(=O)C1=NOC2C3CC(C12)C1C(=O)N(CCc2ccc(OC)c(OC)c2)C(=O)C31 (stereo unspecified)	0	0	0	0	0	-	-	-	-	-	-
COc1cccc(OC)c1C(=O)NC(=S)NNC(=O)[C@H]1C[C@@H]1c1ccccc1	0	0	0	0	0	-	-	-	-	-	-
COc1ccc(S(=O)(=O)N2CCc3ccccc32)cc1C(=O)NC1(C)CCS(=O)(=O)C1 (stereo unspecified)	0	158.2	0	165.3	0	0	0	0	0	0	-
O=C(Nc1nc2ccc(F)cc2s1)c1ccccn1	0	178.2	0	0	0	-	-	-	-	-	0
CN(CC(=O)Nc1cccc(F)c1)C(=O)CN1C(=O)C2CCCCC2C1=O (stereo unspecified)	0	0	0	0	0	-	-	-	-	-	-
O=C1CC(c2ccccc2)=NN1c1nc(-c2ccccc2)cs1	0	0	0	0	0	0	213	0	0	0	0
Cc1cc(NC(=O)CSc2nnc(Nc3ccccc3C)s2)no1	0	153	0	0	0	0	0	0	0	0	-
Cc1cccc(NC(=O)c2nc[nH]c2C(=O)NCC(=O)OC(C)(C)C)c1	0	168.4	0	0	0	0	0	0	0	0	-
O=C(Oc1oc(-c2ccco2)nc1C=Nc1ccccc1)c1ccco1	0	203.1	0	0	0	-	-	-	-	-	0
COc1ccccc1-c1nc2s/c(=C\c3cccs3)c(=O)n2n1	0	180	0	0	0	0	0	0	0	0	0
COc1ccc(OC[C@@H](O)CNC(=O)c2cccc3c2C(=O)c2ccc(Cl)cc2S3(=O)=O)cc1	0	0	0	0	0	-	-	-	-	-	-
Cc1ccccc1CN1CCC(N2CCC(C(=O)NCC3CCCO3)CC2)CC1 (stereo unspecified)	0	0	0	0	0	-	-	-	-	-	-
CCN(C[C@H]1N[C@@](C)(C(=O)OC)[C@H]2C(=O)N(Cc3ccccc3)C(=O)[C@@H]12)C(=O)c1ccc(C)cc1	0	0	0	0	0	-	-	-	-	-	-
COc1cccc(/C=C2\C(=O)C(=O)c3ccccc32)c1	0	0	0	0	0	-	-	-	-	-	-
COc1c(OC(C)=O)c(=O)n2c3ccccc3c3ccnc1c32	245	0	48	0	0	0	0	0	0	0	-
Cc1ccc(NC(=O)COC(=O)COc2cccc3c2OC(C)(C)C3)cc1C	212[may fluoresce green]	167[may fluoresce green]	0	157[may fluoresce green]	0	0	0	0	0	0	-
Cc1ccc(C(=O)Oc2oc(-c3ccco3)nc2C=Nc2ccc(Cl)cc2)cc1	0	223.1	0	0	0	-	-	-	-	-	0
O=C(NC1CCN(C(=S)Nc2ccccc2)CC1)C1CCCCC1	0	0	0	0	0	-	-	-	-	-	-
Nc1nc(Nc2ccccc2)nc(Nc2cccc(F)c2)c1[N+](=O)[O-]	-	-	-	-	-	-	-	-	-	-	-	Yeast autofl DR=0;TORC1 bypass gr=0
SMILES	MEP2-GFP yeast	LAP4-GFP MLPCN	RPL19A-GFP yeast	CIT2-GFP yeast	AGP1 TOR yeast	LAP4-GFP pick2	MEP2-GFP pick2	RPL19A-GFP pick2	CIT2-GFP pick2	AGP1 GFP CP2	Yeast autofluor	others
O=c1/c(=C/c2cccc3ccccc23)sc2ncnn12	0	155.1	0	0	0	-	-	-	-	-	0	Yeast autofl DR=0;TORC1 bypass gr=0
CNc1nc(N)c([N+](=O)[O-])c(NCC2CCCO2)n1 (stereo unspecified)	0	0	0	0	0	-	-	-	-	-	-	Yeast autofl DR=0;TORC1 bypass gr=0
Nc1ccc(Br)c2c1C(=O)c1ccccc1C2=O	0	0	0	0	0	156	0	0	0	0	0
O=C(Nc1ccc2c(c1)OCO2)C1CCN(S(=O)(=O)c2ccc3c(c2)OCCO3)CC1	0	0	0	0	0	-	-	-	-	-	-
C[C@@]12C(=O)Nc3cc(Cl)ccc3C(=O)N1[C@H]1c3ccccc3OC[C@@H]1[C@@H]2c1ccccc1	0	0	0	0	0	-	-	-	-	-	-
O=c1c2cnn(-c3ccccc3)c2ncn1Cc1ccco1	0	0	0	0	0	0	0	0	0	0	0
COc1ccc(C(=O)/C=C2/C(=O)Nc3ccccc32)cc1	0	166.8	0	0	0	-	-	-	-	-	0
C[C@H](NC(=O)c1[nH]cnc1C(=O)Nc1ccc(Cl)cc1)C(=O)OC(C)(C)C	0	158.0	0	0	0	0	0	0	0	0	-
COc1ccc(NS(=O)(=O)c2cccc(C(=O)O)c2)cc1S(=O)(=O)N1CCCCC1	0	0	0	0	0	-	-	-	-	-	-
Oc1c(C(Nc2nc3ccccc3s2)c2ccco2)ccc2cccnc12 (stereo unspecified)	0	202.9	0	0	0	-	-	-	-	-	0
O=C1C2C3C=CC(CO)(O3)C2C(=O)N1c1ccccc1-c1ccccc1 (stereo unspecified)	0	193.9	0	0	0	-	-	-	-	-	0
CC(=O)Nc1ccc(S(=O)(=O)N(C)CC(=O)Nc2cccc(S(=O)(=O)N3CCCC3)c2)cc1	0	0	0	0	0	-	-	-	-	-	-
COc1ccc(C(=O)NC(=S)NNC(=O)c2cnccn2)cc1	0	240.5	0	0	0	-	-	-	-	-	0	Yeast autofl DR=0;TORC1 bypass gr=0
